From PubChem BioAssay AID624298 (National Center for Advancing Translational Sciences (NCATS), 2012)
Records with an inconclusive call do not appear. Values without a mark were called inactive. Activity calls are given as the source filed them. The call rests on the fitted dose curve; in most records, active means well fitted activation curve with a large enough effect; inconclusive means small, poorly fitted or top-dose-only effect; inactive means no such curve, though single readings can be large or run the other way.

experiment: Activators of T cell receptors: Hit Validation; conditions: primary human leukocytes, cytokine release by HTRF, 48 h, TCR-stimulated with anti-CD3 beads; series mostly up to 46.1 µM; activation: at the top concentration; on activation: 0% is about no effect
Description: Normally activation of naive T cells requires two signals. 1. A signal through the T cell receptor (TCR) which provides antigen specificity to the response. 2. Signals through co-stimulatory molecules, which are necessary for proliferation, survival and cytokine production. In the absence of co-stimulatory signals T cells are not effectively activated, and may even be rendered anergic or unresponsive to subsequent signaling. This lack of costimulation has been shown in multiple model systems to be a major factor in the limited strength and effectiveness of anti-tumor T cell responses. The goal of this project is to identify small molecule compounds that will stimulate T cell activation in the presence of TCR signaling but in the absence of co-stimulatory signals, thereby allowing activation of naive T cells in the absence of co-stimulation. Identification of such compounds would have clear experimental and clinical applications in instances where desirable antigen-specific immune responses are not generated due to a lack of co-stimulation, for example in the generation of anti-tumor responses.
In collaboration between the National Cancer Institute and NIH Chemical Genomics Center, a high-throughput amenable screen was developed to discover small molecules that co-stimulate and activate human T cell receptors. The screen will be carried out using a novel homogeneous time resolved fluorescence energy transfer (HTRF) assay to measure production of the cytokine IL-2 by activated T cells and will be tested against the NIH Molecular Libraries Small Molecule Repository (MLSMR). This is the same assay tested against the hits identified in the primary screen.
NIH Chemical Genomics Center [NCGC]
NIH Molecular Libraries Probe Centers Network [MLPCN]
Assay Submitter (PI): Richard Hodes, National Cancer Institute, NIH
Primary human leukocytes are incubated with a-CD3 beads and compounds for 48 hr. The amount of secreted IL-2 is then assayed with a HTRF IL-2 kit. The presence of IL-2 cytokine captures the detection reagents and brings the a-IL-2-K and a-IL-2-d2 into close proximity. Upon excitation with 320nm light, the europium cryptate is capable of transferring energy to acceptor molecules within close proximity, resulting in acceptor molecule emission at 665nm.
Potency means the concentration at half of the fitted maximal effect.

Row | Structure (SMILES) | activation | Potency
1 | O=C(OCc1cc(=O)n2cc(Br)ccc2n1)C1COc2ccccc2O1 (stereo not given) | 6.24% | –
2 | CN(C)c1ccc(C=c2c3ccccc3n3c2c2ccccc2[n+]3C)cc1 | – | 0.56 µM (active)
3 | Cc1[nH]c2ccccc2c1C(=O)CSc1nnc(C2CC2)o1 | 4.8% | –
4 | C/C(=N\NC(=O)COc1ccc([N+](=O)[O-])cc1)c1ccco1 | 11.5% | –
5 | O=C(COC(=O)/C=C/c1cccc(Br)c1)Nc1cccc(S(=O)(=O)NC2=NCCC2)c1 | 4.02% | –
6 | C[C@@H]1O[C@@H](O[C@H]2[C@H](Oc3cc(O)c4c(c3)O[C@H](c3ccc(O)cc3)CC4=O)O[C@H](CO)[C@@H](O)[C@@H]2O)[C@H](O)[C@H](O)[C@H]1O | -5.16% | –
7 | O=C1/C(=C/c2cccnc2)SC(=S)N1Cc1ccco1 | 8.63% | –
8 | Cc1cccc(NC(=O)c2sc3nc(N)c(C#N)cc3c2N)c1 | 2.08% | –
9 | COc1cc(/C=C/C(=O)OCc2csc(CC(=O)Nc3ccc(C)cc3)n2)ccc1OCC#N | -4.15% | –
10 | O=C1N=C(O)CN1/N=C/c1ccc(-c2ccc([N+](=O)[O-])cc2)o1 | 3.53% | –
11 | Cc1ccc(S(=O)(=O)N(C)/N=C/C=C/c2ccccc2)cc1 | 8.67% | –
12 | O=C(COC(=O)C1CCN(c2ccc(C(F)(F)F)cn2)CC1)NCc1ccccc1 | 0.738% | –
13 | CCN(CC)S(=O)(=O)c1ccc(N2CCN(C)CC2)c(NC(=O)CN2C(=O)NC3(CCCCC3)C2=O)c1 | 9.9% | –
14 | Cn1nc(C(F)(F)F)cc1-c1ccc(S(N)(=O)=O)s1 | 8.89% | –
15 | CCN(CC(=O)Nc1ccccc1C(F)(F)F)C(=O)c1ccccc1Sc1ccccc1C#N | 4.67% | –
16 | CSCc1c(C(=O)OCC(=O)NC2CCCCC2)oc2ccccc12 | 3.06% | –
17 | COc1ccc(NC(=O)C(c2ccccn2)N(C(C)=O)c2ccc(C)cc2)cc1 (stereo not given) | -1.67% | –
18 | CC(C)NC(=O)CCCn1c(=S)[nH]c2cc3c(cc2c1=O)OCO3 | 1.07% | –
19 | CCN1CNC(=S)N(Cc2ccccc2)C1 | 4.1% | –
20 | CCOC(=O)c1ncn2c1[C@@H]1CCNC1C(=O)c1cc(OC)ccc1-2 (stereo not given in full) | -4.11% | –

Row | Structure (SMILES) | activation | Potency
21 | CCn1nnnc1NC(=O)c1ccc2ccccc2c1 | 3.62% | –
22 | Cc1cc(NC(=O)CN2C(=O)NC(CC(C)C)C2=O)ccc1Br (stereo not given) | 0.93% | –
23 | COc1cccc(CNC(=O)c2ccc(Cl)c(S(=O)(=O)N3CCOCC3)c2)c1 | -13.2% | –
24 | CCN(C(=O)CSc1nnc(C2CC2)n1-c1ccccc1)C1CCS(=O)(=O)C1 (stereo not given) | -6.94% | –
25 | Cc1[nH]c2ccccc2c1C(=O)COc1ccccc1F | 1.15% | –
26 | CCCn1c(-c2ccccc2)nc2c(=O)n(C)c(=O)[nH]c21 | 8.8% | –
27 | CC(=O)c1cccc(S(=O)(=O)N2CCC(C(=O)Nc3cccc(C(=O)NC4CC4)c3)CC2)c1 | 2.12% | –
28 | COc1ccc(OC)c(NC(=O)COC(=O)c2ccc(OC)c(S(=O)(=O)N3CCOCC3)c2)c1 | 7.46% | –
29 | COc1ccc(C(=O)COC(=O)c2sc(C)nc2C)cc1OC | 5.32% | –
30 | CC(=O)NC(CC(=O)O)C(=O)O (stereo not given) | -17% | –
31 | COc1ccc(NC(=O)COC(=O)CN2C(=O)C3CCCCC3C2=O)cc1OC (stereo not given) | 0.394% | –
32 | COc1ccc(C(=O)/C=C(\C)Nc2ccc(NC(C)=O)cc2)cc1 | -0.292% | –
33 | Oc1ccc(/C=N\Nc2nncc(-c3ccccc3)n2)cc1 | 10.3% | –
34 | CCC(/C=C1\Sc2ccc(OC)cc2N1CCO)=C\c1sc2ccc(OC)cc2[n+]1CCO | – | 9.96 µM (active)
35 | O=C(COc1ncnc2c(Cl)cc(Cl)cc12)Nc1cc([N+](=O)[O-])ccc1Cl | 4.07% | –
36 | COc1ccc(C(=O)c2sc3nc(C)cc(-c4cccs4)c3c2N)cc1OC | 9.06% | –
37 | CC(NC(=S)NCCN1CCOCC1)C12CC3CC(CC(C3)C1)C2 (stereo not given) | -1.44% | –
38 | COc1ccc(S(=O)(=O)N2CCN(C(=O)CCc3c[nH]c4ccccc34)CC2)cc1 | 5.36% | –
39 | CC(C)NS(=O)(=O)c1ccc(NC(=O)C(C)OC(=O)C2CCC2)cc1 (stereo not given) | 3.75% | –
40 | COc1ccccc1N1CCN(CCCC(=O)c2ccc(F)cc2)CC1 | 4.45% | –
